# KB-3-1 cytotox: qHTS assay for MDR1-selective chemotherapeutics: Primary screen using the parental adenocarcinoma cell KB-3-1. KB-3-1 viability, CellTiter-Glo ATP luminescence, 72 h. Potency, µM (highest dose often 46.1 µM), usual class: cytotoxic. actives 1.4% (n = 400,000); note: % is set by controls: 0 for no effect and ±100 for the full control effect; nearly all actives have a fitted effect of over 60% in size
#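 KB-3-1 parental drug-naive adenocarcinoma cells in DMEM/10% FBS, incubated 72 h at 37 C with pin-transferred compounds across a concentration series. Viability by CellTiter-Glo luminescence; concentration-response curves fitted after normalization.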
# RGS4 inh: Inhibitors of Regulator of G Protein Signaling (RGS) 4: qHTS; Transcreener GDP fluorescence polarization, RGS4-accelerated GTP hydrolysis; Regulator of G-protein signaling 4 (Homo sapiens), P49798; AID 504845, 2011; Potency, µM (doses to about 114 µM), inactives show at the highest dose activity change, negative = inhibition, most hits filed as inhibitors; actives 0.039% (n = 390,000); note: % is set by controls: 0 for no effect and ±100 for the full control effect; nearly all actives have a fitted effect of over 75% in size
# Target sequence (P49798 whole entry, looked up): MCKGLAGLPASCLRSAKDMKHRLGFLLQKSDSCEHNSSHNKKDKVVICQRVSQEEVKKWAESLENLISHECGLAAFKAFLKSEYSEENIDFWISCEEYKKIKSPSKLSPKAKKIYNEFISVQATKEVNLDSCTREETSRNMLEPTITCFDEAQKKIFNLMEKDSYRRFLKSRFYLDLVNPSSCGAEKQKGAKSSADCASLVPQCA
#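 MLSMR compounds (23 nl, pin-transferred) preincubated 10 min at room temperature with a 500nM (2x) first reagent, then RGS4 at 900nM (2x) plus Transcreener GDP mix added; fluorescence polarization (620/688 nm) read before and after 90 min at 30 °C.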
# KB-V1 MDR tox: qHTS assay for MDR1-selective chemotherapeutics: Primary screen using the drug-selected MDR subline cells KB-V1 | KB-V1 MDR cells viability, CellTiter-Glo, 72 h | Potency, µM (top dose mostly 46.1 µM), most hits filed as cytotoxic | actives 3.4% (n = 400,000); note: % is set by controls: 0 for no effect and ±100 for the full control effect; nearly all actives have a fitted effect of over 60% in size
#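 In this primary screen, KB-V1 cells overexpressing P-gp are incubated with library compounds (lowest to highest concentration) for 72 h at 37 degrees C before a luminescent ATP viability read.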
# SW480 rerep: A quantitative high throughput screen for small molecules that induce DNA re-replication in SW480 colon adenocarcinoma cells; Potency, µM (titrated, usually from 46.1 µM), for the others: at the top dose re-replication activation, usual class: activators; SW480 DNA re-replication, Hoechst DNA content imaging, 48 h; actives 1.8% (n = 340,000); note: % of control where 0% means no effect; nearly all actives have a fitted effect of over 55% in size
#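 Compounds, transferred as 23 nL by pin tool, were incubated with cells for 48 hr; DNA content per nucleus was then quantified by Hoechst staining and fluorescence plate imaging.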
# TSG101-PTAP inh: qHTS Assay for Iinhibitors of HIV-1 Budding by Blocking the Interaction of PTAP/TSG101 | 340,000 tested, under 10 active | Tumor susceptibility gene 101 protein (Homo sapiens), Q99816 | AID 493005, 2010 | Fluorescence polarization, FITC-PTAP peptide / Tsg101 binding | Potency, µM (titrated, usually from 115 µM), for the others: top-dose activity change, negative = inhibition, actives largely listed as inhibitors; active = well fitted inhibition curve with a large enough effect in the main read-out, with a control signal flat, not every such curve was filed as active; inconclusive = small, poorly fitted or top-dose-only effect, or effect the other way, or a change in a side signal; inactive = no such curve, though single readings can be large or run the other way; note: % of control where 0% means no effect
# Target sequence (Q99816 whole entry, looked up): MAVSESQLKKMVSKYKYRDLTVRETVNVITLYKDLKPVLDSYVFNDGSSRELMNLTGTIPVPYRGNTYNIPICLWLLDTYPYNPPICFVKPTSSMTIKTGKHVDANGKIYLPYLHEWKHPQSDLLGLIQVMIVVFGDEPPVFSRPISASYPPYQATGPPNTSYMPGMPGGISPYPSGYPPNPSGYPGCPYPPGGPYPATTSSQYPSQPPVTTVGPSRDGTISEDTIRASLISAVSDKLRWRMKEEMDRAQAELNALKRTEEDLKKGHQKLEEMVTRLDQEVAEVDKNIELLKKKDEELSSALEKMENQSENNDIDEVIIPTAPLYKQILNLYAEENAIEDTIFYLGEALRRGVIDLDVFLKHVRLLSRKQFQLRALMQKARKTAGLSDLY
#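 Fluorescence anisotropy tracks displacement of a FITC-tagged PTAP peptide (50 nM) from the Tsg101 binding domain (10 uM), following a 20 min room-temperature incubation at pH 7.5.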
# MCF10A rerep: A quantitative high throughput screen for small molecules that induce DNA re-replication in MCF 10a normal breast cells; MCF 10A DNA re-replication, Hoechst nuclear intensity, 48 h; Potency, µM (top dose mostly 46.1 µM), for inactives: at the highest dose activity, positive = re-replication, hits mostly activators; actives 2.9% (n = 350,000); note: % of control where 0% means no effect; nearly all actives have a fitted effect of over 50% in size
# An asterisk follows results filed as active; i = inactive; u = inconclusive; x = no result shown; [ ] = dose if it differs, or a comment. In the library only some 6.6% were active in any assay of this set; here they are far more common. Unless noted, calls come from the whole dose curve; as a rule, active = well fitted curve in the direction sought with a large enough effect; inconclusive = small, poorly fitted or top-dose-only effect, or another doubt; inactive = no such curve, though single readings can be large; an effect the other way counts as inactive or inconclusive. Potency is the fitted concentration of half-maximal effect.
SMILES,KB-3-1 cytotox,RGS4 inh,KB-V1 MDR tox,SW480 rerep,TSG101-PTAP inh,MCF10A rerep
Cc1nccn1-c1c([N+](=O)[O-])c(=O)n(C)c2ccccc12,i,-20.2%,i,-2.4%[9.22 µM],-0.6%,10.3µM*
CC(N)C(=O)NC1C2C(=C(O)CC(O)C2O)C(=O)OC1(C)C(Cl)Cl (configuration not stated),2.06µM*,6.4%,18.4µM*,u,-9.3%,u
CC(C)(C)NC(=O)N1c2ccccc2Sc2ccccc21,u,25.8%,i,-5.1%,-9.1%,u
CCOC(=O)[C@]12Cc3cc(Cl)ccc3[C@H]1N(C1CCCCC1)C(=O)c1cc(OC)ccc12,1.03µM*,x,5.8µM*,x,x,x
O=C(O)[C@H]1[C@H]2CN[C@H](C(=O)O)[C@H]21,x,5.97µM*,x,x,x,x
C=CCN1CCC2(C)c3cc(O)ccc3C[C@H]1[C@H]2C,x,i,x,x,x,x
Cc1nnc2ccc(-c3cccc(C(F)(F)F)c3)nn12,i,u,11.6µM*,-96.6%,-3.2%,3.8%
ClC(Cl)Cl,x,x,x,-0.1%,x,2.9%
Cc1ccc(-c2nc(CN3C(=O)CN=C(c4ccccc4Cl)c4cc(Cl)ccc43)c(C)o2)cc1,u,-10.6%,u,x,x,x
COC(=O)C1=C(c2cc3ccccc3s2)C[C@@H]2CC[C@H]1N2C(=O)NC1CCCCC1,u,-16.5%,u,u,0.0%,20.6µM*
O=C(CCCN1CCC2(CC1)C(=O)N(Cc1cccc(F)c1)CN2c1ccccc1)c1ccc(F)cc1,x,i,x,x,x,x
CS(=N)(=O)CC[C@H](N)C(=O)O (some centres not stated),x,18.3%[56.9 µM],x,x,x,x
COc1ccccc1CC(=O)Nc1ccc2c(c1)OC1(CCCC1)O2,i,1.9%,i,u,-0.4%,0.3%
CCOC(=O)[C@]12Cc3ccc(C)cc3[C@H]1N(C1CCCCC1)C(=O)c1cc(OC)ccc12,u,x,4.61µM*,x,x,x
COC(=O)C1=C(c2cc3ccccc3s2)C[C@@H]2CC[C@H]1N2C(=O)N1CCCCC1,25.9µM*,-1.9%,u,u,x,18.4µM*
CC1(C)c2[nH]c3ccccc3c2C[C@@H]2C(=O)N(Cc3ccccc3F)C(=O)N21,u,9.3%,u,-3.2%,x,u
COC(=O)C1=C(c2cc3ccccc3o2)C[C@@H]2CC[C@H]1N2C(=O)NC(C)C,i,23.1%,i,10.3µM*,-0.1%,14.7%
CC(=O)Nc1ccccc1C(=O)OCc1cccc(F)c1,i,-13.0%,i,-5.0%,-0.4%,10.0%
COc1cc2c(c(OC)c1OC)-c1ccc(O)c(=O)cc1C(NC(C)=O)CC2 (configuration not stated),0.0082µM*,-3.2%,u,u,1.3%,u
CC1=C2CC3C(CC=C4C[C@@H](O)CC[C@@]43C)[C@@H]2CC[C@]12O[C@@H]1C[C@H](C)CN[C@H]1[C@H]2C (some centres not stated),x,340.0%[56.9 µM],x,x,x,x
CCOC(=O)N1CCN(C(=O)C(CC(C)C)NS(=O)(=O)c2ccc3c(c2)oc(=O)n3C)CC1 (configuration not stated),i,-4.4%,i,-5.5%,0.8%,u
O=C(CN1CCCCC1)NNC(=O)c1cccc(Br)c1,i,-17.0%,i,-7.4%,-3.9%,-34.3%
O=C(CCS(=O)(=O)c1ccccc1)Nc1nnc(-c2ccco2)o1,i,-12.2%,i,12.4%,-4.3%,u
CCCNC1=C(C)C(=O)C2=C(C1=O)C(COC(N)=O)[C@]1(OC)C3NC3CN21 (some centres not stated),18.4µM*,-35.5%,i,6.2%,0.2%,-28.9%
Nc1ccc2c3c(cccc13)-c1ccccc1-2,i,-41.4%,i,9.2µM*,u,2.91µM*
SMILES,KB-3-1 cytotox,RGS4 inh,KB-V1 MDR tox,SW480 rerep,TSG101-PTAP inh,MCF10A rerep
CC1CCN(C(CC(=O)c2ccccc2)C(=O)c2ccccc2)CC1 (configuration not stated),i,-138.6%,i,6.51µM*,0.9%,3.66µM*
CN(C)c1c([N+](=O)[O-])cc(N2C(=O)C=CC2=O)cc1[N+](=O)[O-],u,-28.0%,i,16.4µM*,0.8%,13µM*
NC1=C(Br)C(=O)c2ccccc2C1=O,u,-34.8%,11.6µM*,-58.6%,-10.9%,u
CCCCOc1ccc(Cn2c(=O)oc3ccccc32)cc1,i,-3.9%[56.9 µM],i,6.9%,-2.2%,u
N#Cc1cc2c(nc1SCC(=O)Nc1cccc(F)c1)C1CCN2CC1,u,-10.9%,10.3µM*,x,x,x
CCCCCCCSc1cc(OC)c(CCN(C)C)cc1OC,u,-35.8%,u,u,-0.2%,u
Cc1cc(N2CCCC2)ccc1C=C(C#N)C#N,i,8.2%,i,-13.9%,u,0.5%
CC1(C)CC2CC(C)(CN2S(=O)(=O)c2cccc(C(=O)OCC(=O)NC(N)=O)c2)C1 (configuration not stated),i,-34.7%,i,u,-3.2%,-6.4%
CCNc1cc(N2CCN(C)CC2)ccc1[N+](=O)[O-],i,-27.1%,i,-45.3%[1.84 µM],-1.8%,-24.2%
Cc1ccc2c(c1)C1CN(C)CCC1N2C(=O)c1cn(-c2ccccc2)nc1-c1ccccc1 (configuration not stated),i,-0.6%,i,u,-4.1%,20.6µM*
C=C1C(C)C2C(Cc3ccccc3)NC(=O)C23C(OC(C)=O)C=CC(C)(O)CC(C)CC=CC3C1O (configuration not stated),u,-19.6%,u,3.66µM*,-4.3%,u
CCOC(=O)[C@]12Cc3cc(C)ccc3[C@H]1N(Cc1ccccc1)C(=O)c1cc(OC)ccc12,18.4µM*,x,9.2µM*,x,x,x
CCOC(=O)C(O)(c1ccc(N(CC)S(=O)(=O)c2ccc(C)cc2)cc1)C(F)(F)F (configuration not stated),i,0.9%,18.4µM*,u,-11.5%,u
COC(=O)C1=C(c2ccccc2OCc2ccccc2)C[C@@H]2CC[C@H]1N2C(=O)NCc1ccc(F)cc1,20.6µM*,-4.7%,18.4µM*,u,-9.8%,25.2%
C=CCN1C(=O)NC(=O)/C(=C/c2ccc(OC)c(COc3ccc(NC(C)=O)cc3)c2)C1=O,u,u,u,16.4µM*,-1.9%,u

# Bioassay records deposited in PubChem by National Center for Advancing Translational Sciences (NCATS).
